Assay results from PubChem BioAssay (NCI).
This is part of a sample that, as a whole, favours compounds with a hit. Of some 79,000 tested, about 15% had one in any assay. Rule as the data show it: active = growth inhibition above about 70%; inactive = the rest.

How the values were obtained:
[1] = NCI Yeast Anticancer Drug Screen. Data for the rad50 strain (AID 155);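 also: 0% = growth of vehicle-only cultures of the same strain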; conditions: S. cerevisiae rad50 strain growth inhibition; at 50.0 µM; stronger effect = higher value
Method in brief: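 DNA repair mutant yeast, compound exposure, growth read-out; inhibition is taken relative to vehicle.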

[2] = NCI Yeast Anticancer Drug Screen. Data for the mec2-1 strain (AID 157); conditions: S. cerevisiae mec2-1 strain, at 50.0 µM, stronger effect = higher value
Method in brief: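 Readout is yeast growth inhibition, normalised to vehicle-treated controls, in the mec2-1 strain exposed to compound.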

[3] = NCI Yeast Anticancer Drug Screen. Data for the sgs1 mgt1 strain (AID 161);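 also: 0% = growth of cultures given vehicle only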; conditions: S. cerevisiae sgs1 mgt1 strain, at 50.0 µM, stronger effect = higher value
Method in brief: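 Percent growth inhibition was derived by comparing compound-exposed mutant yeast with vehicle-exposed cultures. The strain carries alterations in DNA damage repair.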

[4] = NCI Yeast Anticancer Drug Screen. Data for the cln2 rad14 strain (AID 165);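 also: 0% = growth equal to vehicle treated cultures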; conditions: S. cerevisiae cln2 rad14 strain, at 50.0 µM, stronger effect = higher value
Method in brief: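 Relative to vehicle controls, growth inhibition of compound-treated cln2 rad14 yeast was recorded.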

[5] = NCI Yeast Anticancer Drug Screen. Data for the bub3 strain (AID 167); conditions: S. cerevisiae bub3 mutant strain, at 50.0 µM, stronger effect = higher value
Method in brief: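 In this screen, a yeast mutant lacking normal mitotic checkpoint function is challenged with compound. Relative growth versus vehicle gives the inhibition value.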

[6] = NCI Yeast Anticancer Drug Screen. Data for the mlh1 rad18 strain (AID 175); conditions: S. cerevisiae mlh1 rad18 strain growth inhibition; at 50.0 µM; stronger effect = higher value
Method in brief: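 Test agents were incubated with a yeast strain of defined genotype (DNA damage repair defect). Inhibition of growth was derived by comparison with vehicle-exposed cultures.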

Measured: growth inhibition

O=C1Nc2cccc3cc(NCC(O)CCl)cc1c23 (stereo unspecified)
inactive: [1] 31.3% | [2] 8.5% | [3] 11.4% | [4] 17.9% | [5] 3.05% | [6] -23.9%

CC1OC(OCC2OC(Oc3ccc4c(=O)c(-c5ccc6c(c5)OCO6)coc4c3)C(O)C(O)C2O)C(O)C(O)C1O (stereo unspecified)
inactive: [1] 15.1% | [2] 3.15% | [3] 12.6% | [4] 28.1% | [5] 20.4% | [6] 8.85%

CC(C)C1(C(C)C)OCC(CO)O1 (stereo unspecified)
inactive: [1] 9.55% | [2] -7.75% | [3] -7.85% | [4] -60.2% | [5] 16.4% | [6] -9.3%

CSc1ccc(NC(=O)Nc2ccc(Nc3ccccc3)cc2)cc1
inactive: [1] -0.95% | [2] 29.8% | [3] 15.1% | [4] -11.9% | [5] 14.2% | [6] 23.3%

COc1ccc(C(=O)c2cc(S(=O)(=O)O)c(OC)cc2O)c(O)c1
inactive: [1] -32.8% | [2] -35.4% | [3] -31.2% | [4] -1.6% | [5] -13.4% | [6] -21.9%

CCC(=O)Oc1ccc(OCc2ccccc2)cc1
inactive: [1] -28.3% | [2] -57.8% | [3] -31.4% | [4] -4% | [5] -16.9% | [6] -25.9%

Cc1ccc(N2C(=O)CNC2=O)cc1
inactive: [1] -10.3% | [2] -5% | [3] -7.8% | [4] -27.2% | [5] 1.2% | [6] -6.45%

C/C(C(=O)O)=C(\C)c1ccccc1
inactive: [1] -0.7% | [2] -0.75% | [3] -0.9% | [4] -15.6% | [5] 2.1% | [6] 5.2%

CC(=O)N(CCCCNC(=O)C(F)(F)F)CCCNC(=O)C(F)(F)F
inactive: [1] 2.7% | [2] -6.5% | [3] 6.55% | [4] 5.15% | [5] -26.8% | [6] -58.5%

O=c1nc(NCC23CC4CC(CC(C4)C2)C3)ccn1C1OC(CO)C(O)C1O (stereo unspecified)
inactive: [1] 21.8% | [2] -0.95% | [3] -8.1% | [4] 16.6% | [5] -4.95% | [6] -6.5%

COc1cc(CNC(=O)NCCCl)cc(OC)c1OC
inactive: [1] -5.55% | [2] 1.2% | [3] -3.2% | [4] -3.45% | [5] -1% | [6] 2.7%

COc1ccccc1NC(=O)NCCCCCCNC(=O)Nc1ccccc1OC
inactive: [1] -25.6% | [2] -2.55% | [3] 2.1% | [4] -39.9% | [5] 0.85% | [6] 13.4%

OCCCc1ccccc1
inactive: [1] -0.1% | [2] -1.65% | [3] -2.55% | [4] -13.2% | [5] 3.25% | [6] -3.7%

C=C1C(=O)O[C@@H]2[C@H]1CC[C@H](C)[C@]1(O)CCC(=O)[C@@]21C
inactive: [1] -5.3% | [2] -13.6% | [3] 14.2% | [4] 7.85% | [5] -4.75% | [6] 3%

CCOC(=O)CCCCCCCCC(=O)Nc1ccc(-n2[nH]c(=O)cc2C)cc1
inactive: [1] -2.6% | [2] -31% | [3] -27.6% | [4] 6.95% | [5] -4.1% | [6] -3.3%

CCCCCCCCCCCCCCCCS(=O)(=O)N/N=C/c1ccc2c(c1)OCO2
inactive: [1] 13.9% | [2] 3% | [3] 3.5% | [4] 4.05% | [5] -0.55% | [6] -3.25%

Cc1ccc(S(=O)(=O)N/N=C/c2cc([N+](=O)[O-])ccc2O)cc1
inactive: [1] 5% | [2] 3.4% | [3] 10.1% | [4] 14.8% | [5] 9.5% | [6] 28.9%

O=C1CCC2CN(C(=O)c3ccccc3)CCC2C1 (stereo unspecified)
inactive: [1] 8.75% | [2] 7.7% | [3] 21.1% | [4] 3.1% | [5] 16.6% | [6] 22.2%

CC(C)NC(=O)OCc1c(COC(=O)NC(C)C)c(S(C)(=O)=O)n2c1CCC2
inactive: [1] 3.65% | [2] -4.7% | [3] -15.3% | [4] 7.9% | [5] -1.3% | [6] 6.8%

Cc1cc(C)c(C(=O)O)c(C)c1Br
inactive: [1] -3% | [2] -27.4% | [3] -4.85% | [4] -34.6% | [5] 9.1% | [6] 4.5%

Cc1ccc(Cl)nn1
inactive: [1] 10% | [2] -1.25% | [3] -2.55% | [4] -3.3% | [5] 12.9% | [6] 2.1%

O=c1[nH]c(=S)[nH]n1C(=S)n1[nH]c(=S)[nH]c1=O
inactive: [1] 5.35% | [2] -2.65% | [3] 8.7% | [4] -7.8% | [5] 13.1% | [6] 9.6%

CC1(C)CC2(C)Sc3ccccc3N2C(=S)N1 (stereo unspecified)
inactive: [1] -35.6% | [2] -2.15% | [3] 13.8% | [4] -19.6% | [5] -0.75% | [6] 17.9%

Cc1ccc([N+](=O)[O-])cc1Br
inactive: [1] 0.3% | [2] -16.1% | [3] -0.5% | [4] -11.8% | [5] 5.5% | [6] 4%

CCc1ccccc1-n1[nH]c(C)c(C=N)c1=O
inactive: [1] -8.2% | [2] -18.1% | [3] -18.2% | [4] -14.1% | [5] -16.7% | [6] -8.15%

O=[N+]([O-])c1ccc2c(c1)Cc1cc([N+](=O)[O-])ccc1-2
inactive: [1] -12.3% | [2] -64.5% | [3] -25.4% | [4] -181% | [5] -54.1% | [6] 51.2%

O=C(COc1ccc(Cl)cc1)Nc1ccccc1Br
inactive: [1] 11% | [2] 12.1% | [3] 7.35% | [4] 9% | [5] 33.7% | [6] -4.55%

O=P(c1ccccc1)(c1ccccc1)C(O)c1ccncc1 (stereo unspecified)
inactive: [1] 1.8% | [2] -17.2% | [3] -0.15% | [4] 10.9% | [5] -23% | [6] -10.9%

Cn1c(COc2ccc(/C=N\N3CCN(/N=C\c4ccc(OCc5c[n+]6ccccc6n5C)cc4)CC3)cc2)c[n+]2ccccc12
inactive: [1] -15.8% | [2] 11.8% | [3] 29.6% | [4] 25.7% | [5] -5.95% | [6] 44%

Cc1cc(C)n(-c2ccc(Cl)nn2)n1
inactive: [1] 9.25% | [2] 8.35% | [3] 4.35% | [4] -27.6% | [5] 9% | [6] -1.7%

NNc1nc2ccccc2c(=O)n1NC(=O)C(=O)Nc1cccc(C(F)(F)F)c1
inactive: [1] -0.35% | [2] 17.6% | [3] -3.9% | [4] -38.6% | [5] -6.15% | [6] 31.4%

CCC(C)NCC/C(=C\[Si](C)(C)C)c1ccccc1 (stereo unspecified)
inactive: [1] 3.05% | [2] -11.8% | [3] -11.4% | [4] 11.7% | [5] -0.15% | [6] 8.5%

[N-]=[N+]=NC1CC(n2ccc(=O)[nH]c2=O)OC1CO (stereo unspecified)
inactive: [1] -16.6% | [2] -21.9% | [3] 3.3% | [4] -13.6% | [5] -12.8% | [6] -6.85%

NC(CCCCn1nnc2c(=O)[nH]cnc21)C(=O)O (stereo unspecified)
inactive: [1] -12.3% | [2] -26.2% | [3] 6% | [4] -36.9% | [5] 7.1% | [6] -15.6%

Clc1ccccc1-c1nc(-c2ccncc2)no1
inactive: [1] 23.3% | [2] -14.9% | [3] -25% | [4] 34.1% | [5] 57.6% | [6] 34%

O=C(O)C(Cc1ccc(OS(=O)(=O)Cc2ccccc2)cc1)NS(=O)(=O)Cc1ccccc1 (stereo unspecified)
inactive: [1] 29.9% | [2] 5.2% | [3] 8.1% | [4] 5.1% | [5] 12.4% | [6] 24.1%

COC1OC(COC(c2ccccc2)(c2ccccc2)c2ccccc2)C2SC12 (stereo unspecified)
inactive: [1] 23.9% | [2] 10% | [3] -1.05% | [4] 14.2% | [5] 4.8% | [6] 17.6%

CC(O)C1CCCCC1O (stereo unspecified)
inactive: [1] 5.15% | [2] -28.3% | [3] -2.85% | [4] -8.65% | [5] -9.6% | [6] -11.3%

Cc1cccc(C(C)(C)C)c1NC(=O)C(=O)Cc1nc2ccccc2s1
inactive: [1] -12.1% | [2] 7.05% | [3] 5.6% | [4] -41.7% | [5] 5.4% | [6] 18.2%

COc1ccc2[nH]c3c4c(ccc3c2c1)C(=O)C=CC4=O
inactive: [1] 19.8% | [2] 18.3% | [3] 12% | [4] -1.05% | [5] 9.45% | [6] 17.6%

O=C1OCC2CC1C(=O)O2 (stereo unspecified)
inactive: [1] -7.65% | [2] 0.3% | [3] 5.95% | [4] 4.7% | [5] -3.6% | [6] 6.65%
